BAZ2B inh = BAZ2B (human) inhibition | AlphaScreen BAZ2B-H3K14Ac peptide displacement | actives 4.4% (n = 360,000) | AID 504333 | Q9UIF8 | Potency, µM (titrated, usually from 114 µM), without a hit: at the highest dose activity change, negative = inhibition, usual class: inhibitors; note: potency is the fitted concentration of half-maximal effect; % is set by controls: 0 for no effect and ±100 for the full control effect; nearly all actives have a fitted effect of over 60% in size
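Multi-concentration screen (max 110 uM) measuring displacement of acetylated histone H3 peptide from BAZ2B by AlphaScreen, using 50 nM protein, 50 nM peptide and 10 ug/mL streptavidin donor plus Ni-chelate acceptor beads.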
JMJD2A Tudor inh = inhibitors of human JMJD2A Tudor domain; O75164; AlphaScreen JMJD2A-Tudor / H3K4me3 peptide binding; Potency, µM (doses to about 114 µM), inactives show top-dose activity change, negative = inhibition, most hits filed as inhibitors; actives 4.4% (n = 390,000); AID 504339; note: potency is the fitted concentration of half-maximal effect; % is set by controls: 0 for no effect and ±100 for the full control effect; nearly all actives have a fitted effect of over 50% in size
HP1b binding inh = blocks HP1-beta chromodomain binding to methylated histone tails; actives 0.56% (n = 390,000); P83916; AID 540317; AlphaScreen HP1-beta / biotin-H3K9me3 peptide binding; Potency, µM (doses to about 114 µM), for inactives: top-dose activity change, negative = inhibition, most hits filed as inhibitors; note: potency is the fitted concentration of half-maximal effect; nearly all actives have a fitted effect of over 70% in size
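AlphaScreen: HP1-beta (50 nM) preformed 30 min with biotin-H3(1-18)K9me3 peptide (50 nM) in PBS pH 7.4, 0.01% Tween-20. Compound added for 30 min at RT, then streptavidin donor/nickel chelate acceptor beads (10 ug/mL) for 30 min.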
G9a inh = G9a (human) methyltransferase inhibition; Potency, µM (titrated, usually from 102 µM), without a hit: at the top dose activity, negative = inhibition, hits mostly inhibitors; Q96KQ7; G9a H3K9 monomethylation, AlphaScreen, 2 h; AID 504332; actives 8.8% (n = 350,000); note: potency is the fitted concentration of half-maximal effect; % is set by controls: 0 for no effect and ±100 for the full control effect; nearly all actives have a fitted effect of over 75% in size
Target sequence (Q96KQ7 913-1193 limits assumed): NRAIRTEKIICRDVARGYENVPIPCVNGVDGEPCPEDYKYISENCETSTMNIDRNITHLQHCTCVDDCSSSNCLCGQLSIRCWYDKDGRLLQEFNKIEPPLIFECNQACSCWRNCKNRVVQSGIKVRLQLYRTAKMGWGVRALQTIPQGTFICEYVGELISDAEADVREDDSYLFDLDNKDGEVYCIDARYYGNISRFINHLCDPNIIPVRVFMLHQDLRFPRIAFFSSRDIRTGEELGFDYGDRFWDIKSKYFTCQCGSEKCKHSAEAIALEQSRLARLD
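G9a (20 nM) was preincubated 15 min with compound, then reacted 2 h at room temperature with 500 nM biotin-H3K9 peptide and 20 µM SAM. Monomethyl-H3K9 detected by AlphaScreen using anti-H3K9me1 antibody.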
PI5P4Ka inh = blocks human PI5P4K alpha kinase activity; P48426; PI5P4Kalpha enzyme, ADP-Glo luminescence, 60 min; stronger effect = lower value; max response, %; actives 1.2% (n = 330,000); AID 652105; active = max response of -50% or lower; inconclusive = between -30% and -50%; inactive = -30% or higher; note: value at the top dose of about 77 µM; % is set by controls: 0 for no effect and ±100 for the full control effect
Target sequence (P48426 whole entry, looked up): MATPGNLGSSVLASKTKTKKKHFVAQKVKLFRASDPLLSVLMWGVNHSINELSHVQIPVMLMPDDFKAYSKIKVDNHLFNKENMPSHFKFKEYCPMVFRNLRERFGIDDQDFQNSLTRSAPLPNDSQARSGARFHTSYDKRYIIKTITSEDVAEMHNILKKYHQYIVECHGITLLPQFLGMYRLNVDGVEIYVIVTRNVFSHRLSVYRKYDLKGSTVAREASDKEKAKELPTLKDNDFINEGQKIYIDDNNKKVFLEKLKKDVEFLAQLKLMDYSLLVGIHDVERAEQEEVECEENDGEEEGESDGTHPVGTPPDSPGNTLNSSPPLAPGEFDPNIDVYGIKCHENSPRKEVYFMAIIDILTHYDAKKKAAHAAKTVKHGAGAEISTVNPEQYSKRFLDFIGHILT
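Single end-point luminescence (ADP-Glo) quantified ADP from PI5P4Kalpha turnover; ATP 5 microM final, 1 h at RT, 0.1% CHAPS and 0.28 mM EGTA in HEPES pH 7.4.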
L3MBTL1 inh = blocks human L3MBTL1. Q9Y468. AlphaScreen L3MBTL1–H3K9me1 peptide binding. Potency, µM (top dose mostly 57.1 µM), for inactives: at the highest dose activity, negative = inhibition, actives largely listed as inhibitors. actives 0.66% (n = 230,000). AID 485360; note: potency is the fitted concentration of half-maximal effect; % is set by controls: 0 for no effect and ±100 for the full control effect; nearly all actives have a fitted effect of over 60% in size
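L3MBTL1 50 nM + b-AHA-H3(1-15)K9me1 75 nM, 30 min RT; compound added, 30 min RT; streptavidin donor/Ni-chelate acceptor beads 10 ug/mL each final, 30 min RT dark; AlphaScreen read.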
* = called active by the depositor; ? = inconclusive; · = no result given; ! = not active in a repeat; [ ] = dose if it differs, or a comment. Only some compounds are listed: those with a hit (about 11% of all), similar ones and a draw of the others. Unless noted, calls come from the whole dose curve; as a rule, active = well fitted inhibition curve with a large enough effect; inconclusive = small, poorly fitted or top-dose-only effect; inactive = no such curve, though single readings can be large or run the other way.

SMILES | BAZ2B inh | JMJD2A Tudor inh | HP1b binding inh | G9a inh | PI5P4Ka inh | L3MBTL1 inh
CCN1CCN(C(=O)c2cc(-c3ccco3)nc3ccccc23)CC1 | 70.8µM* | -35.2% | -3.5% | ? | -18.7 | ?
CCN(CC)CCNCc1ccc(Br)cc1OCC(=O)NCc1ccccc1 | -38.1% | -24.7% | 8.1%[57 µM] | 50.1µM* | 5.4 | 0.7%
Cc1cc(O)c(/C=N/Nc2ccc(Cl)cc2)c(=O)o1 | 2.3%[57.1 µM] | ? | -14.1% | 8.91µM* | -12.5 | -1.3%
O=C(CSc1nnc(COc2ccccc2)o1)Nc1cc(C(F)(F)F)ccc1Cl | 15.3% | 12.1% | 47.4% | ? | · | ·
COC/C=C/C1=CC2=CC(=O)C(C)(OC(=O)c3cnc4ccccc4n3)C(=O)C2=CN1Cc1ccccc1 (centres undefined) | ? | -35.4% | 0.5% | -11.4%[12.7 µM] | -25.6 | ·
CCOc1cccc2sc(N(CCCN(C)C)C(=O)c3ccc(S(=O)(=O)N4CCc5ccccc5C4)cc3)nc12 | -27.8% | -5.7% | 12.6% | · | 9.1 | ·
C/C(=N\Nc1cccc(C(=O)O)c1)c1cc2ccccc2o1 | ? | ? | -9.7% | 50.1µM* | 8.5 | -17.7%
Cc1ccc2sc(N(CCCN(C)C)C(=O)c3ccc(S(=O)(=O)N4CCCCCC4)cc3)nc2c1C | ? | ? | -21.1% | 50.1µM* | -4.0 | -0.4%
CCOc1ccc(-n2c(C)nc(O)c2N=Nc2ccccc2)cc1 | ? | ? | -7.1% | 1.41µM* | 0.7 | ·
COc1cc(C(=O)N/N=C/c2ccccn2)cc(OC)c1OC | 25.1µM* | -23.1% | 3.5% | -2.4% | 0.3 | 38.9%
COc1ccc(N2CCN(S(=O)(=O)c3ccc(OC)c(C(=O)N4CCOCC4)c3)CC2)cc1 | -21.5% | -10.2% | 4.0% | 44.7µM* | -5.1 | ·
CC1=C(C(=O)NCc2ccccc2F)C2(CCCCC2)OC1=O | -0.5% | -14.9% | 15.5% | -9.6%[59 µM] | · | ·
CN(C)c1ccc(NC(=O)CN2CCN(CC(=O)Nc3ccc(F)cc3)CC2)cc1 | ? | -4.7%[57.1 µM] | -12.6% | 25.1µM* | -6.3 | -8.8%
O=c1c(-c2cc(F)cc(F)c2)nc2cncnc2n1-c1ccccc1 | · | · | · | 6.9%[0.501 µM] | · | ·
COc1cc(NC(=O)c2cccs2)c(OC)cc1NC(=O)CCC(=O)Nc1cccc2ncccc12 | -0.7% | -10.6% | 40.9% | 4.1% | 3.8 | -4.3%
CNC(=O)c1[nH]cnc1C(=O)NCC(=O)OCc1ccccc1 | -25.4% | -32.9% | 37.3% | 44.7µM* | -3.8 | 2.2%
Cc1ccc(N=CC2=C(O)CC(c3ccco3)CC2=O)cc1 (centres undefined) | -2.4% | -6.0% | 24.8% | · | · | -2.1%
N#Cc1ccc(CN2CCCC3(CCN(C(=O)c4ccncc4)CC3)C2)cc1 | · | · | · | 1.6%[12.7 µM] | · | ·
O=C(c1cc(-c2ccc(Br)cc2)nc2ccccc12)N1CCN(c2ccccc2O)CC1 | -12.2% | ? | -17.7% | 50.1µM* | 7.6 | -4.3%
Cc1ccc(N=Nc2ccc(N)cc2C)c(S(N)(=O)=O)c1 | 50.1µM* | 8.91µM* | ? | 20µM* | -24.7 | -7.6%
CCCCC1C(=O)N(c2ccccc2)N(c2ccccc2)C1=O | -36.7% | -15.2% | 52.1% | 10µM*! | -3.0 | ?
CCOC(=O)C1CCN(C(=O)CCc2nnc3ccc(NCc4ccco4)nn23)CC1 | ? | -23.6% | 28.8% | -8.5% | -1.0 | ·
COc1c(/C=N/NC(=O)[C@H]2C[C@@H]2c2ccccc2)c(CCN(C)C(C)=O)cc2c1OCO2 | -14.0% | -21.9% | 54.5% | -7.8%[59 µM] | 3.3 | -4.0%
Cc1cc(C(=O)CN2C(=O)NC(C)(c3cccc(Br)c3)C2=O)c(C)n1Cc1ccco1 (centres undefined) | -3.1% | -30.9% | -15.8% | 50.1µM* | -16.2 | -14.7%
O=C(Nc1cc(C(F)(F)F)ccc1Cl)c1cnn(-c2ccccc2)c1-n1cccc1 | 5.4% | 13.4% | 47.0% | -2.4%[59 µM] | · | ·
SMILES | BAZ2B inh | JMJD2A Tudor inh | HP1b binding inh | G9a inh | PI5P4Ka inh | L3MBTL1 inh
COc1cccc(CNC(=O)C(=O)NCC(c2ccc3c(c2)OCO3)N2CCOCC2)c1 (centres undefined) | 5.4% | -24.8% | 13.7%[57 µM] | 4.8%[59 µM] | · | ·
COc1ccccc1CNC(=O)C(C)n1c(=O)cc(C(F)(F)F)c2c(C)nn(C)c21 (centres undefined) | -11.4% | -18.3% | 25.7% | 1.2%[59 µM] | · | ·
CN(Cc1ccco1)c1ncncc1-c1ccccc1C(F)(F)F | · | · | · | 5.5%[0.501 µM] | · | ·
N#CC(C#N)=C(N)/C(C#N)=C/c1cc(O)c(O)c(O)c1 | 11.2µM* | 17.8µM* | 17.8µM* | 5.62µM* | -67.4* | ?
N#CC(c1ccc(Cl)cc1)c1ccc2c(C(F)(F)F)cc(C(F)(F)F)nc2n1 (centres undefined) | 31.6µM* | 50.1µM* | 8.91µM* | 11.2µM* | -10.7 | ·
CC(C)c1ccc(Nc2nnns2)cc1 | -12.5% | ? | ? | 10µM* | -21.7 | ·
O=C(NCC(c1cccs1)N1CCOCC1)c1ccccc1NS(=O)(=O)c1cc([N+](=O)[O-])ccc1Cl (centres undefined) | -3.9% | -6.7% | 26.4% | 44.7µM* | 1.1 | 8.1%
CNC(=O)c1sc(-c2cccnc2)nc1C | 6.4% | -3.2% | 21.2% | 7.6% | 1.2 | -4.2%
Cc1ccc(-c2nnc3ccccc3c2C(=O)Nc2ccccc2F)cc1 | -12.7% | -4.2% | 18.5% | 4.1%[59 µM] | · | ·
COc1ccc2sc(-c3ccc(N(C)C)cc3)c(C#CC(C)(C)O)c2c1 | 21.7% | 14.7% | 76.9% | 5.9%[0.501 µM] | 36.0 | 17.9%
COC(=O)c1ccc(N=NNc2ccccc2)cc1 | ? | -24.7% | 5.9% | 8.91µM* | -4.0 | -5.7%
COCCCNC(=O)C1CCN(Cc2cc3ccccc3n2Cc2cccc(Cl)c2)CC1 | -25.6% | ? | -2.6% | ? | · | ·
Cc1ccc(NC(=O)CC2Sc3ccc(C(F)(F)F)cc3NC2=O)cc1 (centres undefined) | -2.1% | -11.3% | 60.7% | -4.5%[59 µM] | · | ·
COc1ccc(S(=O)(=O)N(C(C)=O)c2ccc3oc(=O)sc3c2)cc1 | -34.3% | ? | 34.9% | 7.08µM* | -24.4 | -6.6%
COC(Cn1c(-c2cccc(S(=O)(=O)N(C)C)c2)n[nH]c1=S)OC | · | 7.94µM* | -0.5% | 10µM* | 1.9 | 1.0%
COC(=O)c1ccc(NS(=O)(=O)c2ccc(Cl)cc2)o1 | ? | -12.0%[11.4 µM] | -5.8% | 50.1µM* | 5.8 | ·
CC(c1ccccc1F)n1cc(C(=O)NCCc2ccco2)nn1 (centres undefined) | -12.3% | -14.9% | 19.3% | 50.1µM* | -4.2 | -9.3%
CCOC(=O)c1ccccc1NC(=O)Cn1ncc2c([nH]c3ccccc32)c1=O | -2.9% | 3.3% | 12.6% | -2.3%[59 µM] | · | ·
O=C(C1CCC(Cn2c(=O)c3sccc3n(Cc3ccccc3F)c2=O)CC1)N1CCOCC1 (centres undefined) | -14.0% | -18.7% | 27.9% | 14.6%[59 µM] | · | ·

High-throughput results as filed in PubChem BioAssay.
